Screens from PubChem BioAssay.
Hits are enriched below; roughly 7.8% of the tested compounds scored in any of these assays.
HCV inh: qHTS Assay for Inhibitors of Hepatitis C Virus (HCV). Huh7.5.1 HCVcc-Cre infection, luciferase reporter, 44 h. Potency, µM (highest dose often 41.8 µM), without a hit: at the highest dose activity change, negative = inhibition, most hits filed as inhibitors. 340,000 tested, 3.4% active. AID 651820, 2012; active means well fitted inhibition curve with a large enough effect; inconclusive means small, poorly fitted or top-dose-only effect, or another doubt; inactive means no such curve, though single readings can be large or run the other way; further: potency means the concentration at half of the fitted maximal effect
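Cells seeded at 1,000/well and cultured 4 h, then compounds added followed by HCVcc-Cre virus (~0.5 moi). After 44 h further culture, luciferase substrate was added, plates held 15 min at room temperature, and luminescence read for 15 sec.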
Vaccinia Venus: qHTS for Stage-Specific Inhibitors of Vaccinia Orthopoxvirus: Venus Reporter Primary qHTS; 330,000 tested, 0.46% active; AID 720580, 2013; Vaccinia virus Venus reporter expression, fluorescence; Potency, µM (highest dose often 36.5 µM), inactives show at the highest dose activity change, negative = inhibition, actives largely listed as inhibitors; calls by dose curve; tested in A549 cells; further: potency means the concentration at half of the fitted maximal effect; nearly all actives have a fitted effect of over 30% in size
MARV entry inh: qHTS for inhibitors of binding or entry into cells for Marburg Virus; 300,000 tested, 1.8% active; Potency, µM (top dose mostly 37.8 µM), for the others: at the top dose activity change, negative = inhibition, actives largely listed as inhibitors; Marburg virus pseudotyped entry inhibition, cell reporter; AID 540276, 2011; calls by dose curve; tested in HEK293 cells; further: potency means the concentration at half of the fitted maximal effect
HCMV inh: qHTS Assay for inhibitors of the human cytomegalovirus (HCMV) | HFF cells, HCMV-luciferase reporter, 72 h; hits give low values | activity change, negative = inhibition, % at 57.5 µM | 410,000 tested, 4.5% active; in the data active means activity change below about -60%; inconclusive means no clear call, values can overlap the other calls; inactive means above about -39%
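Inhibition of viral replication was scored as loss of reporter luminescence in HFFs infected with HCMV-luciferase (MOI 1 PFU/cell) for 72 h; compounds tested at 2 doses, normalized to buffer and Salinomycin controls.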
LASV entry inh: qHTS for Inhibitors of binding or entry into cells for Lassa Virus; Lassa virus pseudotype entry inhibition, cell reporter; Potency, µM (highest dose often 37.9 µM), inactives show at the highest dose activity change, negative = inhibition, hits mostly inhibitors; 300,000 tested, 1.2% active; AID 540256, 2011; calls by dose curve; tested in HEK293 cells; further: potency means the concentration at half of the fitted maximal effect; nearly all actives have a fitted effect of over 50% in size
Vaccinia mCherry: qHTS for Stage-Specific Inhibitors of Vaccinia Orthopoxvirus: mCherry Reporter Primary qHTS | Vaccinia virus mCherry reporter infection, fluorescence | Potency, µM (doses to about 36.5 µM), without a hit: top-dose activity change, negative = inhibition, usual class: inhibitors | 310,000 tested, 0.63% active | AID 720579, 2013; calls by dose curve; tested in A549 cells; further: potency means the concentration at half of the fitted maximal effect; nearly all actives have a fitted effect of over 35% in size
Starred values were filed as active, the others as inactive; i = inactive; u = inconclusive; x = no result shown; [ ] = remark or other dose. On the % scale 0 is the no-effect control and ±100 the full control effect.

SMILES	HCV inh	Vaccinia Venus	MARV entry inh	HCMV inh	LASV entry inh	Vaccinia mCherry
CCn1c(=O)c(C(=O)Nc2ccc(C)cc2C)c(O)c2ccccc21	10µM*	-8%	2%	x	9%	i
O=C(NC1CCCCCC1)c1ccc(=O)n(Cc2ccccc2)n1	-19%	-19%	x	-66*	x	-13%
COc1ccc(Nc2cc3[nH]c(-c4ccc(C(=O)N(C)C)cc4)cc3cn2)c(OC)c1	x	x	x	38	x	x
CCOC(=O)c1c(C)[nH]c(C(=O)Nc2ccc(NC(C)=O)cc2)c1C	u	x	u	-65*	-3%	x
C=CCn1c(=O)c2ccccc2n2nnc(C(=O)OCC)c12	16%	-10%	11%	-63*	20%	i
O=C(N/N=C/c1cccc([N+](=O)[O-])c1O)C(O)(c1ccccc1)c1ccccc1	9%	x	x	51	x	x
CSc1nnc2c3ccccc3n(Cc3ccccc3)c2n1	1%	-5%	-4%	-23	-6%	x
Cc1ccccc1C(=O)O/N=C(\N)Cc1cccs1	u	-20%	u	-62*	9%[46.1 µM]	i
O=c1c2ccccc2nc(/C=C/c2ccc(O)c(O)c2)n1-c1ccccc1	-16%	x	x	78	x	x
Brc1ccccc1/C=N/Nc1ccc2ccccc2n1	u	-17%	11µM*	277	u	-6%
CC(C)Oc1ccc(CNC(=O)c2cnc3sc(N4CCCC4)nn3c2=O)cc1	x	-7%	x	-1	u	-13%
Cc1ccc2nc(-c3ccc(NC(=S)NCC(C)(C)CN(C)C)cc3)sc2c1	2.2µM*	x	x	10	x	x
O=C1NC2(CCCCC2)C(=O)N1Cc1cccc(C(F)(F)F)c1	0%	x	1%	-103*	-8%	x
COc1ccnc(Oc2ccc(F)cc2)c1C(=O)N/C=N/OCc1ccc(F)cc1Cl	-23%	-15%	u	-10	9%	i
CN(C)CCN1CCN(C2CN(CCc3ccccc3)S(=O)(=O)C2)CC1 (stereo not drawn)	x	1%	x	-8	x	i
Cc1ccc(/C=C/c2onc(C)c2S(=O)(=O)N2CCC(C(=O)N3CCC(N(C)C(C)C)CC3)CC2)cc1	x	u	x	-101*	-29%[46.1 µM]	-29%
CCn1c(N)c(C(=O)NCC2CCCO2)sc1=S (stereo not drawn)	17%	-4%	3%	13	14%	x
COc1cccc(-n2c(SCC(=O)N3CCCc4ccccc43)nc3c([nH]c4ccccc43)c2=O)c1	x	-3%	x	-17	u	-4%
COc1ccc(CCNC2CC(=O)N(CCc3ccccc3)C2=O)cc1OC (stereo not drawn)	5%	-15%	-4%	9	4%	-19%
COc1ccc2c(c1)cc1n2CCN=C1N	-14%	-21%	10µM*	12	2%	-23%
CCC(=O)N1CCc2cc(CNC(=O)c3cccc(N(C)C)c3)ccc21	x	-11%	x	-24	-2%[46.1 µM]	-12%
COc1cc(NC(=O)NCc2ccco2)ccc1-c1ccc(NC(=O)NCc2ccco2)cc1OC	11µM*	-21%	u	-67*	u	u
S=C(NCCc1ccccc1)Nc1cnc2ccccc2c1	6%	x	x	-63*	x	x
Cc1cccc2c(=O)cc(CSc3ccccc3NC(=O)C(C)(C)C)[nH]c12	x	-5%	x	40	13%[46.1 µM]	-5%
Cc1onc(-c2ccccc2)c1C(=O)NC(=S)Nc1sc2c(c1C#N)CCCC2	1%	x	-2%	-25	5%	x
SMILES	HCV inh	Vaccinia Venus	MARV entry inh	HCMV inh	LASV entry inh	Vaccinia mCherry
O=[N+]([O-])c1ccc2c(c1)C(N1CCOCC1)/C(=C/COc1ccc3ccccc3c1Br)O2 (stereo not drawn)	-18%	-10%	13µM*	15	u	x
Cc1cc(C)c(NS(=O)(=O)c2ccccc2)c(C)c1NS(=O)(=O)c1ccccc1	u	-14%	u	-72*	u	-28%
CSCCC(c1nnnn1-c1ccc2c(c1)OCCO2)N1CCC(n2c(=O)[nH]c3ccccc32)CC1 (stereo not drawn)	x	-23%	x	-72*	x	-11%
CN(c1ccccc1)c1nc(N)c([N+](=O)[O-])c(Nc2ccccc2)n1	5.6µM*	x	x	-11	x	x
COc1ccccc1NC(=O)C1CCN(S(=O)(=O)c2ccc3[nH]c4c(c3c2)CCCCC4)CC1	x	-9%	x	u	-3%[46.1 µM]	-16%
Cc1cc(C(=O)Nc2c(C)nn(Cc3c(Cl)cccc3Cl)c2C)no1	-26%	x	2.6µM*	-62*	5.8µM*	x
O=C1/C(=C/c2cccs2)SC(=S)N1CCC(=O)N1CCCCC1CCO (stereo not drawn)	-9%	-20%	u	-96*	16%[46.1 µM]	u
COc1cccc(NC(=O)C2=C(C)C(=O)OC23CCN(C(C)=O)CC3)c1	x	0%	x	u	1%[46.1 µM]	-4%
Cc1ccc2c(c1)C1CN(C)CCC1N2C(=O)Nc1ccc(Cl)cc1 (stereo not drawn)	-28%	-14%	u	-10	u	-15%
Cc1nn(-c2ccccc2)nc1CNC(=O)c1ncoc1-c1ccccc1	10µM*	x	x	-22	x	x
COc1ccc(NS(=O)(=O)c2cccc(C(=O)NNC(=O)c3ccccc3O)c2)cc1	u	-10%	-22%[46.1 µM]	-94*	u	u
Cc1nc(N2CCN(Cc3ccccc3)CC2)c(C#N)c2c1COC(C)(C)C2	11µM*	5%	-24%	u	-14%	x
S=C(NCCSCc1ccc(Cl)cc1)Nc1ccccc1	-2%	-26%	12%	-68*	u	-29%
COc1cc([C@@H]2c3cc4c(cc3[C@@H](O)[C@H]3COC(=O)[C@H]23)OCO4)cc(OC)c1O[Si](C)(C)C(C)(C)C	-29%	u	x	u	x	-19%
Cc1ccc(-c2nnc(Nc3ccc(O)cc3)c3ccccc23)cc1S(=O)(=O)N1CCN(C)CC1	x	-29%	-12%[46.1 µM]	-66*	2%[46.1 µM]	u
Cc1ccc(Nc2ccc(S(=O)(=O)N3CCOCC3)cc2[N+](=O)[O-])c(C)c1	u	-17%	u	-65*	u	-7%
COc1ccc(F)cc1-c1cc(NC=O)c2ncc(-c3cc(OC)c(OC)c(OC)c3)n2c1	x	u	x	-76*	x	u
CC1CCCCN1C(=O)Cn1cc(C=O)c2ccccc21 (stereo not drawn)	-1%	-6%	16%	-23	8%	1%
CCN(CC)C(=O)c1cccc(-c2csc(C(O)c3cccc(OC)c3)n2)c1 (stereo not drawn)	x	-15%	x	u	x	i
CC(=O)Nc1ccc(S(=O)(=O)NC2CCSc3ccccc32)cc1 (stereo not drawn)	-6%	-11%	10µM*	-30	u	-20%
